EBV LMP1 NFkB: reduces LMP1-driven NF-kappaB luciferase signal | LMP1-induced NF-kappaB luciferase reporter cells, luminescence | inhibition, % at 12.5 µM | 350,000 compounds, 0.69% hits; in the data active = inhibition above about 41%; inconclusive = no clear call, values can overlap the other calls
HSF1 activator: increases HSF-1 driven luciferase reporter signal; NIH3T3-HGL HSF-1 luciferase reporter, MG132, 8 h; 100% = twice DMSO control signal; activation, % at 9 µM; 300,000 compounds, 1.7% hits; AID 504408;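 active = mean replicate activation of at least 50% with a set share of replicates each reaching 50%; inconclusive = only one of those two conditions met; inactive = mean below 50% and too few replicates reaching it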
TWEAK-Fn14 inh: TWEAK-Fn14 signaling inhibition | inhibition, % at 10 µM | TWEAK-stimulated Fn14 reporter cells, luciferase luminescence, 8 h | 360,000 compounds, 2% hits; in the data active = inhibition above about 50%
TROY signal inh: blocks TROY-dependent signaling in reporter cells; 360,000 compounds, 0.98% hits; Q293 LMP1-TROYcd NF-kB luciferase reporter, 4 h; inhibition, % at 10 µM;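 active = compounds whose plate-normalised and pattern-corrected inhibition of the luciferase reporter signal at the single screening dose is 50% or more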
HSF1 inhib: HSF1 inhibition | NIH3T3-HGL HSE-luciferase, MG132-induced, luminescence 8 h; stronger effect = lower value | activity change, negative = inhibition, % at 7.5 µM (by protocol) | 300,000 compounds, 0.77% hits | AID 2098;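 active = more than half of replicate wells show activity change below -50%, luminescence cut by over half; inconclusive = some wells, but at most half, below -50%; inactive = no replicate well below -50%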;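 also: luciferase reports HSF-1 transcriptional activity via heat shock element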
HSP90 inh: blocks HSP90-mediated luciferase refolding in reticulocyte lysate. 290,000 compounds, 0.91% hits. AID 1789. Rabbit reticulocyte lysate, luciferase refolding luminescence, 3 h. inhibition, % at 5.6 µM;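 active = inhibition above the screen-wide mean plus 3 SD, computed separately per campaign, cut at about 16% in these data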;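 also: inhibitors lower the luminescence because luciferase stays unfolded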
Numbers stand for hits; – = inactive; ? = inconclusive; · = no result shown. An excerpt weighted towards active compounds, which were near 4.7% of everything screened.

SMILES	EBV LMP1 NFkB	HSF1 activator	TWEAK-Fn14 inh	TROY signal inh	HSF1 inhib	HSP90 inh
CSc1cccc(CN2CCC(n3nccc3NC(=O)C3CC3)CC2)c1	56	–	–	–	–	–
N#CC1(NC(=O)COC(=O)Cc2c[nH]c3ccccc23)CCCCC1	–	·	–	–	·	·
CCOc1cc(-c2c(C#N)c(N)nc3c2CCc2ccccc2-3)ccc1O	–	–	75.0	–	–	–
COc1ccc(C(=O)Oc2cccc(Nc3ncnc4ccccc34)c2)cc1OC	–	–	82.3	53.6	–	–
c1ccc(OCCNc2ccn3nc(-c4cccs4)cc3n2)cc1	·	·	–	–	·	·
COc1cc(/C=C(\C#N)C(=O)Nc2cccc(C(=O)O)c2)ccc1OCc1ccc(F)cc1	–	77.4	–	–	–	–
CCCCN1C(=O)C(CC(=O)NCc2cccs2)CC(C(=O)N(C(C)C)C(C)C)=C1C (stereo not given)	–	·	–	–	·	·
O=C(NC(=S)N1CCN(c2ccc([N+](=O)[O-])cc2Cl)CC1)c1ccco1	–	55.5	–	–	–	–
O=C(CCS(=O)(=O)c1ccccc1)Nc1nc2cc3c(cc2s1)OCCO3	–	–	–	–	–	–
C[C@@H]1CN([C@@H](C)CO)C(=O)c2cc(Br)cnc2O[C@H]1CN(C)C(=O)c1ccncc1	–	·	–	–	·	·
CN1CCSc2ccc(C(=O)Nc3cc(F)ccc3F)cc21	–	76.0	–	–	–	–
FC(F)(F)c1cccc(CC2CN(Cc3ccccc3)Cc3ccccc3N2c2cc(Cl)cc(Cl)c2)c1 (stereo not given)	–	·	91	–	·	·
O=C(Nc1cccc(Cl)c1)c1csc([C@@H]2O[C@H](CO)[C@H](O)[C@H](O)[C@H]2O)n1	·	·	–	–	·	·
CCC(=O)N(C1=C(NC(C)C)C(=O)c2ccccc2C1=O)C(C)C	–	–	–	–	–	–
Cc1cccc(C)c1-n1c(C)cc(/C=N\Nc2ccc([N+](=O)[O-])cn2)c1C	–	–	79.7	·	–	–
Cc1ccc(S(=O)(=O)N2[C@@H](c3cccc(Cl)c3)C(C(=O)OC(C)(C)C)=CC[C@H]2c2cccc(Cl)c2)cc1	·	·	–	–	·	·
C[C@H]1CN([C@@H](C)CO)C(=O)CCCn2nncc2CO[C@@H]1CN(C)C(=O)c1ccncc1	–	·	–	–	·	·
Cc1oc2c(c1C(=O)c1ccccc1)C(=O)C(=O)c1ccccc1-2	94.2	–	–	–	–	–
Cc1nc2ccccc2c(=O)n1NC(=O)c1ccc(Cl)cc1	–	–	–	–	–	–
Cc1cc(NC(=O)CSc2nc3ccccc3cc2C#N)no1	–	?	–	–	–	–
COC(=O)c1sccc1-n1cc2c(c1-c1ccccc1)c(=O)n(C)c(=O)n2C	·	·	–	–	·	·
CNC(=S)N/N=C/c1ccccc1Cl	–	–	–	–	–	–
Cc1cc(C(=O)COc2cccnc2[N+](=O)[O-])c(C)n1Cc1ccco1	–	–	–	–	–	–
CCN(CCCNC(=O)COc1cc(=O)n(C)c2ccccc12)c1cccc(C)c1	–	161.9	–	–	–	–
CCN(CC)C(=O)c1cccc(-c2csc(C(O)c3ccc(F)c(F)c3)n2)c1 (stereo not given)	·	·	–	–	·	·
SMILES	EBV LMP1 NFkB	HSF1 activator	TWEAK-Fn14 inh	TROY signal inh	HSF1 inhib	HSP90 inh
N#CCCn1nnc(-c2ccccc2F)n1	–	–	–	–	-63	–
O=C(Nc1ccc(N2CCN(C(=O)c3cccs3)CC2)c(Cl)c1)c1ccco1	–	–	–	–	–	–
CC1CCN(CC(=O)Nc2ccc(S(=O)(=O)NC3CC3)cc2)CC1	–	–	–	–	-64.9	–
CC(Oc1ccc(Br)cc1)C(=O)Nc1nc(-c2ccccn2)cs1 (stereo not given)	–	–	–	61.2	–	–
CC(C)(C)n1nnnc1C(c1ccccc1)N1CCN(c2c(Cl)cncc2Cl)CC1 (stereo not given)	·	·	–	–	·	·
CC(=O)Nc1c(O)[nH]c2ccccc12	–	·	–	–	·	–
CCCc1[nH]nc2c1C(c1ccc(OC)cc1OC)C(C#N)=C(N)O2 (stereo not given)	–	63.0	–	–	–	–
COc1ccc(NC(=O)CCN2CCN(S(=O)(=O)c3ccc(OC)cc3)CC2)cc1	–	–	–	–	-91.3	–
CCN(CC)c1ccc(C(=C2C=CC(=[N+](CC)CC)C=C2)c2ccc(N(CC)CC)cc2)cc1	–	·	103.0	90.8	·	·
CC(O)(c1ccccc1)c1nc(-c2cccc(C#N)c2)cs1 (stereo not given)	·	·	–	–	·	·
Cc1ccc(C(NC(=O)C2CCN(Cc3ccc(Cl)c(Cl)c3)CC2)c2ccccn2)cc1 (stereo not given)	·	·	–	–	·	·
CN1C(=O)/C(=C/c2cc(N=Nc3ccccc3)ccc2O)SC1=S	–	–	65	54	–	–
Cc1nonc1C1CCCN1Cc1cn[nH]c1-c1ccc(-c2ccccc2)cc1 (stereo not given)	–	62	–	–	–	–
CCc1ccc(-n2c(SCC(=O)Nc3cc(C)[nH]n3)nc3[nH]ncc3c2=O)cc1	–	–	98.2	·	–	–
Cc1ccc(COc2ccc3c(c2)OCO3)cc1	–	58.9	–	–	–	–
Cc1nc(SCC(=O)c2ccccc2)c(C#N)c(-c2ccco2)c1C(=O)NCc1ccco1	–	76	–	–	–	–
CC(C)(C)c1cc(C(=O)NCc2cc(F)cc3c2OCOC3)n(Cc2ccccc2)n1	–	56.2	–	–	–	–
O=C(CN1CCN(CC(=O)c2ccccc2)CC1)c1ccccc1	–	·	–	–	·	·
CC(C)Oc1ccc(CSC(=N)N)cc1	–	–	65	–	–	–
NC(=O)N/N=C/c1ccc(N2CCOCC2)s1	48.4	–	–	–	–	–
COc1ccc(C(=O)NC(=S)NNC(=O)c2ccc3ccccc3n2)cc1	49	–	–	–	–	–
CC(=O)NC1=C(NC2CCS(=O)(=O)C2)C(=O)c2ccccc2C1=O (stereo not given)	–	–	–	–	–	–
Brc1c(CSc2nc3ccccc3s2)nc2ncccn12	–	66	–	–	–	–
CCOc1ccccc1C1N=C(c2ccc(OC)cc2)CC(c2ccccc2O)N1 (stereo not given)	–	130	–	–	–	–
Cc1cc(=O)n2c3ccccc3n(CC(O)CN3CCN(CCO)CC3)c2c1C#N (stereo not given)	–	–	68	–	–	–
CCC(=O)N1C(C(=O)N2CCCC2)CSC1c1ccc(OC)cc1 (stereo not given)	–	–	–	–	-88	–
CC(=O)N1CCOC12CCN(Cc1ccccc1)CC2	–	·	–	–	·	·
Cc1ccccc1C(=O)N1CCN(c2ccc(NC(=O)c3ccco3)cc2Cl)CC1	51.0	·	–	–	·	–
CCOC(=O)Nc1ccc2c(c1)N(C(=O)CN1CCN(C)CC1)c1ccccc1CC2	–	–	–	–	–	–
CCCCCc1ccc(-c2ccc(/C=C/C(=O)O)cc2)nc1	43.2	–	59.6	–	–	–

Screening data as filed in PubChem.
